According to PubChem BioAssay:
Values without a mark were called inactive. For some assays here: Measured potencies and affinities stand elsewhere. Active and inactive are the calls of the source. Unless noted, how the calls were made is not given here.

Key:
[1] = antimalarial activity against Dd2 strain (AID 2302;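 active means growth inhibition above 50% at the single 2 µM test dose, taken to imply half-maximal potency below 2 µM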;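 further: 0% = DMSO untreated growth and 100% = chloroquine plus artemisinin killed control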); settings: P. falciparum Dd2 in RBCs, LDH growth readout, 72 h; at 2 µM; hits give high values
[2] = human hepatoma cell viability loss – ATP luminescence, cytotoxicity control for P. falciparum antimalarial project, primary screen (AID 2303;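 active means inhibition above 50%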;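 further: 0% = DMSO wells and 100% = digitonin-killed cells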); settings: HepG2 viability, 24-48 h, at 10 µM, hits give high values
[3] = target: L-lactate dehydrogenase (Plasmodium falciparum (isolate CDC / Honduras)) (UniProt Q27743); assay: PfLDH activity inhibition – cell lysate, 3D7 strain, counter-screen for P. falciparum growth inhibition project (AID 2304);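 further: 0% = vehicle and 100% = reference inhibitor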; settings: P. falciparum 3D7 crude extract, LDH APAD/NBT absorbance; at 2 µM; hits give high values
Sequence of L-lactate dehydrogenase (Plasmodium falciparum (isolate CDC / Honduras)) (Q27743 whole entry, looked up): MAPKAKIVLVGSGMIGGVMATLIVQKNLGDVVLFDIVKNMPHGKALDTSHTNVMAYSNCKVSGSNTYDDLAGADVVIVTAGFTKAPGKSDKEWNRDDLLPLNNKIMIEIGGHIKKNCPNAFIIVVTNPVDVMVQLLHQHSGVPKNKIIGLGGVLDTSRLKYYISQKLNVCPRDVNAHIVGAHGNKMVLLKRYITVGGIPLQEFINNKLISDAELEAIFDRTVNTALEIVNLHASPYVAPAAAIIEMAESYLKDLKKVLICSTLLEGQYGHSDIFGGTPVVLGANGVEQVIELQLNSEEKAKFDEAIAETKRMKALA

[4] = inhibition of 3D7 malaria parasite growth – strain 3D7 (AID 2306);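 further: 0% = DMSO wells and 100% = chloroquine plus artemisinin control wells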; settings: P. falciparum 3D7 erythrocytic growth, LDH absorbance, 72 h; at 2 µM; hits give high values
[5] = target: Calcium-dependent protein kinase 1 (Plasmodium falciparum (isolate 3D7)) (UniProt P62344); assay: PfCDPK1 kinase inhibitors, biochemical, TCAMS library (AID 1159585; cut-off not given, nearly all actives have IC50 up to about 0.98 µM;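 further: inhibitors leave more ATP so luminescence rises with inhibition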); settings: recombinant PfCDPK1, Kinase-Glo ATP depletion luminescence
Sequence of Calcium-dependent protein kinase 1 (Plasmodium falciparum (isolate 3D7)) (P62344 whole entry, looked up): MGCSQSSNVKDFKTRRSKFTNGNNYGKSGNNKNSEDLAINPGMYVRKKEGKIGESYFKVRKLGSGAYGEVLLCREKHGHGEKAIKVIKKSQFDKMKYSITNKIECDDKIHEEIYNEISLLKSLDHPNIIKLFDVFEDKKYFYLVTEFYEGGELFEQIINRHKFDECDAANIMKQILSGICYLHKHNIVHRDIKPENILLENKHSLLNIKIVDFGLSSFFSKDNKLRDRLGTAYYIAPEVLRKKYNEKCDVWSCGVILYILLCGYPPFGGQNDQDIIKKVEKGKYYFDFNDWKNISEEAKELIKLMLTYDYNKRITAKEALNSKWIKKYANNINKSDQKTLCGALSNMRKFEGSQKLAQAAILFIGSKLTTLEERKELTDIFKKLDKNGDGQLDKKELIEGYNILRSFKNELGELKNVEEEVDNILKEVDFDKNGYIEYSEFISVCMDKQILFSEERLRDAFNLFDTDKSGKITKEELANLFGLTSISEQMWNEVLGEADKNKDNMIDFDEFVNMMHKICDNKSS

[6] = target: Plasmodium falciparum protein kinase 6 (PK6, PF3D7_1337100) (UniProt Q8IDW1); assay: PfPK6 kinase inhibitors, biochemical, TCAMS library (AID 1159586); settings: recombinant PfPK6, Kinase-Glo ATP depletion luminescence
Sequence of Plasmodium falciparum protein kinase 6 (PK6, PF3D7_1337100) (Q8IDW1 1-305): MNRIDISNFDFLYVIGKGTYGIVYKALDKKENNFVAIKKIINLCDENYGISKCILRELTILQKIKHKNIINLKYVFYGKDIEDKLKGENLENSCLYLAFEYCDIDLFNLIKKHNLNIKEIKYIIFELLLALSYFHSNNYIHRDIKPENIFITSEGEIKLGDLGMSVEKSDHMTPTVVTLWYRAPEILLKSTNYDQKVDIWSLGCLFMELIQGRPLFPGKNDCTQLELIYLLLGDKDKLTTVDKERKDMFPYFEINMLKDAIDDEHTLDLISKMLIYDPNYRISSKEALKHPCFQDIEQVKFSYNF

[7] = target: Protein kinase 7 (PK7), Plasmodium falciparum 3D7 (PF3D7_0213400) (UniProt Q7YTF7); assay: inhibition of Plasmodium PK7 catalytic activity – biochemical, TCAMS antimalarial set, Kinase-Glo luminescence (AID 1159587); settings: recombinant PfPK7, Kinase-Glo ATP depletion luminescence
Sequence of Protein kinase 7 (PK7), Plasmodium falciparum 3D7 (PF3D7_0213400) (Q7YTF7 1-343): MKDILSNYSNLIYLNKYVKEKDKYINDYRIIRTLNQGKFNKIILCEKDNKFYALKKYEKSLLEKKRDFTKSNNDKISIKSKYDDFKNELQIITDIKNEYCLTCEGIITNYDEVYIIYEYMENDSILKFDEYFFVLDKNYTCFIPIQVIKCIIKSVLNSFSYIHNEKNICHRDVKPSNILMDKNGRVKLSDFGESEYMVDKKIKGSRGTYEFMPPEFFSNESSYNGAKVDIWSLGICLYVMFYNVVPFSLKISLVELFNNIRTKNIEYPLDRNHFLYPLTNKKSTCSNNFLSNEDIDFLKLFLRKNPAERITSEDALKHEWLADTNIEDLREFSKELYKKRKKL

[8] = target: Calcium-dependent protein kinase 4 (Plasmodium falciparum (isolate 3D7)) (UniProt Q8IBS5); assay: PfCDPK4 kinase inhibitors, biochemical, TCAMS library (AID 1159588; cut-off not given, nearly all actives have IC50 up to about 0.91 µM); settings: recombinant PfCDPK4, Kinase-Glo ATP depletion luminescence
Sequence of Calcium-dependent protein kinase 4 (Plasmodium falciparum (isolate 3D7)) (Q8IBS5 whole entry, looked up): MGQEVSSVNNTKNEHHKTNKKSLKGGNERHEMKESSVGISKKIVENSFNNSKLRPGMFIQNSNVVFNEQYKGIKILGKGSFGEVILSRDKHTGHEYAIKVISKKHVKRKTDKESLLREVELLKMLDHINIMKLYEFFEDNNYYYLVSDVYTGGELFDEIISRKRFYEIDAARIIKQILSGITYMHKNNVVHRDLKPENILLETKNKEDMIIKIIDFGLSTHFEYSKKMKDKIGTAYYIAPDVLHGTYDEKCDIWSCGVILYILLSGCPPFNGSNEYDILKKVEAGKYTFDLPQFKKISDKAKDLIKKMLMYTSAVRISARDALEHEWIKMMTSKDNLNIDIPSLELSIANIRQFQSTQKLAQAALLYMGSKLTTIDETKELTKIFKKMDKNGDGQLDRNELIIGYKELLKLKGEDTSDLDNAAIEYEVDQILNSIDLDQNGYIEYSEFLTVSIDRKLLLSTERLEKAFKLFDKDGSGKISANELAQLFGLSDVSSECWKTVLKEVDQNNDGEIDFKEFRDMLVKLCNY

COC(=O)c1noc(C)c1I
growth inhibition [1]: 2%
inhibition [2]: 5%
inhibition [3]: -9%
growth inhibition [4]: 99% (active)
outcome [5]: inactive
outcome [6]: inactive
outcome [7]: inactive
outcome [8]: inactive

O=C(Nc1cccc(CN2CCCN(CC3CCCCC3)CC2)c1)c1cc2ccccc2s1
growth inhibition [1]: 15%
inhibition [2]: 29%
inhibition [3]: 0%
growth inhibition [4]: 96% (active)
outcome [5]: inactive
outcome [6]: inactive
outcome [7]: inactive
outcome [8]: inactive

O=C(/C=C/c1ccc(Cl)c(Cl)c1)NCCCCCN1CCC(CCCNC(=O)Nc2ccc(C(F)(F)F)cc2)CC1
growth inhibition [1]: 19%
inhibition [2]: -2%
inhibition [3]: -7%
growth inhibition [4]: 91% (active)
outcome [5]: inactive
outcome [6]: inactive
outcome [7]: inactive
outcome [8]: inactive

CC(=O)Nc1ccc(S(=O)(=O)Nc2ccc(Nc3nc(C)cc(N4CCCCC4)n3)cc2)cc1
growth inhibition [1]: 54% (active)
inhibition [2]: 23%
inhibition [3]: 0%
growth inhibition [4]: 89% (active)
outcome [5]: inactive
outcome [6]: inactive
outcome [7]: inactive
outcome [8]: inactive

Cc1cc(-c2ccc(CNCc3ccsc3)cc2)ccc1S(=O)(=O)NCCN1CCCC1
growth inhibition [1]: 49%
inhibition [2]: 57% (active)
inhibition [3]: -1%
growth inhibition [4]: 99% (active)
outcome [5]: inactive
outcome [6]: inactive
outcome [7]: inactive
outcome [8]: inactive

O=C(O)c1ccc2nc(-c3ccccn3)c(-c3ccccn3)nc2c1
growth inhibition [1]: 18%
inhibition [2]: 3%
inhibition [3]: 4%
growth inhibition [4]: 97% (active)
outcome [5]: inactive
outcome [6]: inactive
outcome [7]: inactive
outcome [8]: inactive

COc1ccc2nccc([C@@H](O)CN3CCC(NC(=O)COc4nc(SCc5ccc(F)cc5)nc5c4CCC5)CC3)c2c1
growth inhibition [1]: 78% (active)
inhibition [2]: 29%
inhibition [3]: -2%
growth inhibition [4]: 96% (active)
outcome [5]: inactive
outcome [6]: inactive
outcome [7]: inactive
outcome [8]: inactive

O=C(/C=C/c1ccc(Cl)cc1)NCCCCCN1CCCC(C(=O)Nc2ccc(Cl)c(Cl)c2)C1 (stereo not given)
growth inhibition [1]: 3%
inhibition [2]: 27%
inhibition [3]: -3%
growth inhibition [4]: 96% (active)
outcome [5]: inactive
outcome [6]: inactive
outcome [7]: inactive
outcome [8]: inactive

O=C(NCc1cccc(C(F)(F)F)c1)C1CCCN(C(=O)c2ccc(O)c(-c3ccc(Cl)c(Cl)c3)c2)C1 (stereo not given)
growth inhibition [1]: 32%
inhibition [2]: 1%
inhibition [3]: 6%
growth inhibition [4]: 94% (active)
outcome [5]: inactive
outcome [6]: inactive
outcome [7]: inactive
outcome [8]: inactive

CN1CCN(CC(=O)Nc2ccc(-c3cccc(-c4nc5ccc(F)cc5[nH]4)c3)cc2)CC1
growth inhibition [1]: 100% (active)
inhibition [2]: 18%
inhibition [3]: 3%
growth inhibition [4]: 100% (active)
outcome [5]: inactive
outcome [6]: inactive
outcome [7]: inactive
outcome [8]: inactive

O=C(Nc1ccc2c(c1)CCN2C1CCN(Cc2cc(F)cc(F)c2F)C1)c1ccco1 (stereo not given)
growth inhibition [1]: 95% (active)
inhibition [2]: -2%
inhibition [3]: 1%
growth inhibition [4]: 96% (active)
outcome [5]: inactive
outcome [6]: inactive
outcome [7]: inactive
outcome [8]: inactive

O=S(=O)(c1csc2ccccc12)N(CCC(O)(C(F)(F)F)C(F)(F)F)Cc1cccc(O)c1
growth inhibition [1]: 100% (active)
inhibition [2]: -11%
inhibition [3]: 7%
growth inhibition [4]: 101% (active)
outcome [5]: inactive
outcome [6]: inactive
outcome [7]: inactive
outcome [8]: inactive

CC(Cc1ccc(NC(=O)c2ccc(CNCCc3ccccc3)cc2)cc1)NCCc1cccc(Cl)c1 (stereo not given)
growth inhibition [1]: 99% (active)
inhibition [2]: 100% (active)
inhibition [3]: 0%
growth inhibition [4]: 100% (active)
outcome [5]: inactive
outcome [6]: inactive
outcome [7]: inactive
outcome [8]: inactive

CN(C)CCCNc1ncnc2c1[nH]c1ccc(Br)cc12
growth inhibition [1]: 19%
inhibition [2]: 3%
inhibition [3]: 3%
growth inhibition [4]: 100% (active)
outcome [5]: inactive
outcome [6]: inactive
outcome [7]: inactive
outcome [8]: inactive

COc1ccc2nccc([C@@H](O)CN3CCC(NCCOc4ccccc4[N+](=O)[O-])CC3)c2c1
growth inhibition [1]: 98% (active)
inhibition [2]: 4%
inhibition [3]: -2%
growth inhibition [4]: 100% (active)
outcome [5]: inactive
outcome [6]: inactive
outcome [7]: inactive
outcome [8]: inactive

O=C(NCC1CCN(Cc2ccc3c(c2)OCCO3)C1)c1cc(-c2cccc(C(F)(F)F)c2)cs1 (stereo not given)
growth inhibition [1]: 1%
inhibition [2]: 31%
inhibition [3]: 4%
growth inhibition [4]: 101% (active)
outcome [5]: inactive
outcome [6]: inactive
outcome [7]: inactive
outcome [8]: inactive

CC(C)c1nc(N2CCN(C(=S)NCc3ccccc3)CC2)c(C#N)c2c1COC(C)(C)C2
growth inhibition [1]: 100% (active)
inhibition [2]: -7%
inhibition [3]: 6%
growth inhibition [4]: 99% (active)
outcome [5]: inactive
outcome [6]: inactive
outcome [7]: inactive
outcome [8]: inactive

COC(=O)c1ccc2nc(-c3cc(-c4cccc(-c5ccccc5)c4)cnc3N)[nH]c2c1
growth inhibition [1]: 61% (active)
inhibition [2]: 25%
inhibition [3]: 5%
growth inhibition [4]: 101% (active)
outcome [5]: inactive
outcome [6]: inactive
outcome [7]: inactive
outcome [8]: inactive

c1ccc(-c2cc(NCCCCCCCCNc3cc(-c4ccccc4)nc4ccccc34)c3ccccc3n2)cc1
growth inhibition [1]: 72% (active)
inhibition [2]: 36%
inhibition [3]: 1%
growth inhibition [4]: 101% (active)
outcome [5]: inactive
outcome [6]: inactive
outcome [7]: inactive
outcome [8]: inactive

CCCc1nc2c(N3CC(NC(=O)/C=C/c4ccccc4)C3)cccc2n1C1CC1
growth inhibition [1]: 68% (active)
inhibition [2]: 1%
inhibition [3]: 0%
growth inhibition [4]: 83% (active)
outcome [5]: inactive
outcome [6]: inactive
outcome [7]: inactive
outcome [8]: inactive

Cc1nc(N=C(N)N)nc2ccc(C(C)(C)C)cc12
growth inhibition [1]: 91% (active)
inhibition [2]: 4%
inhibition [3]: -1%
growth inhibition [4]: 96% (active)
outcome [5]: inactive
outcome [6]: inactive
outcome [7]: inactive
outcome [8]: inactive

O=C(Nc1cccc(C(F)(F)F)c1)c1cccc(S(=O)(=O)NC2CCCN(CC3CCCCC3)C2)c1 (stereo not given)
growth inhibition [1]: 15%
inhibition [2]: 18%
inhibition [3]: 1%
growth inhibition [4]: 97% (active)
outcome [5]: inactive
outcome [6]: inactive
outcome [7]: inactive
outcome [8]: inactive

Cc1ccc(Oc2ncccc2C(=O)Nc2cccc3cccnc23)c(C)c1
growth inhibition [1]: 76% (active)
inhibition [2]: -13%
inhibition [3]: 0%
growth inhibition [4]: 99% (active)
outcome [5]: inactive
outcome [6]: inactive
outcome [7]: inactive
outcome [8]: inactive

Cc1cc2c(/C=C/C(=O)NC3CCC(CCN4CCc5ccc(C#N)cc5CC4)CC3)cccc2[nH]1 (stereo not given)
growth inhibition [1]: 39%
inhibition [2]: 16%
inhibition [3]: 1%
growth inhibition [4]: 95% (active)
outcome [5]: inactive
outcome [6]: inactive
outcome [7]: inactive
outcome [8]: inactive

COc1ccc(CCOc2c(C)nc(N)nc2N)cc1OC
growth inhibition [1]: 22%
inhibition [2]: 66% (active)
inhibition [3]: 4%
growth inhibition [4]: 96% (active)
outcome [5]: inactive
outcome [6]: inactive
outcome [7]: inactive
outcome [8]: inactive

O=C(/C=C/c1ccc(Cl)c(Cl)c1)N1CCC(CN2CCC(c3nc4ccccc4n3CCCO)CC2)CC1
growth inhibition [1]: -4%
inhibition [2]: 60% (active)
inhibition [3]: -8%
growth inhibition [4]: 96% (active)
outcome [5]: inactive
outcome [6]: inactive
outcome [7]: inactive
outcome [8]: inactive

CN1CCN(c2ccc(CNc3ccc4ncc(-c5ccc(OC(F)(F)F)cc5)n4n3)cc2)CC1
growth inhibition [1]: 87% (active)
inhibition [2]: 13%
inhibition [3]: 0%
growth inhibition [4]: 94% (active)
outcome [5]: inactive
outcome [6]: inactive
outcome [7]: inactive
outcome [8]: inactive

O=C(Nc1ccc(-c2cccc(-c3nc4ccccc4[nH]3)c2)cc1)Nc1ccc(F)c(F)c1F
growth inhibition [1]: 96% (active)
inhibition [2]: 74% (active)
inhibition [3]: 5%
growth inhibition [4]: 100% (active)
outcome [5]: inactive
outcome [6]: inactive
outcome [7]: inactive
outcome [8]: inactive

COc1ccc2nc(C)cc(NN=Cc3ccc(Cl)cc3)c2c1
growth inhibition [1]: 100% (active)
inhibition [2]: 2%
inhibition [3]: 3%
growth inhibition [4]: 100% (active)
outcome [5]: inactive
outcome [6]: inactive
outcome [7]: inactive
outcome [8]: inactive

COc1cc(F)c2ncc(Cl)c([C@@H](O)CN3CCC(NCc4cc5c(cn4)OCCO5)CC3)c2c1
growth inhibition [1]: 100% (active)
inhibition [2]: 11%
inhibition [3]: 2%
growth inhibition [4]: 101% (active)
outcome [5]: inactive
outcome [6]: inactive
outcome [7]: inactive
outcome [8]: inactive

COCCOC(=O)C(=O)c1c(-c2ccccc2)c(-c2ccc(OC)c(OC)c2)c2c3cc(OC)c(OC)cc3ccn12
growth inhibition [1]: 100% (active)
inhibition [2]: 4%
inhibition [3]: -2%
growth inhibition [4]: 101% (active)
outcome [5]: inactive
outcome [6]: inactive
outcome [7]: inactive
outcome [8]: inactive

O=C(Nc1ccc(Cn2nc(Cl)c(N3CCCNCC3)cc2=O)cc1)Nc1ccc(-c2ccccc2)cc1
growth inhibition [1]: 36%
inhibition [2]: 89% (active)
inhibition [3]: 1%
growth inhibition [4]: 87% (active)
outcome [5]: inactive
outcome [6]: inactive
outcome [7]: inactive
outcome [8]: inactive

CCOC(=O)N1CCN(CCCCNc2c3ccc(Cl)cc3nc3ccc(OC)cc23)CC1
growth inhibition [1]: 98% (active)
inhibition [2]: 25%
inhibition [3]: -5%
growth inhibition [4]: 104% (active)
outcome [5]: inactive
outcome [6]: inactive
outcome [7]: inactive
outcome [8]: inactive

CN(CCN)Cc1ccc(-c2ccc(-c3nc4ccc(F)cc4[nH]3)s2)cc1
growth inhibition [1]: 81% (active)
inhibition [2]: 31%
inhibition [3]: -1%
growth inhibition [4]: 96% (active)
outcome [5]: inactive
outcome [6]: inactive
outcome [7]: inactive
outcome [8]: inactive

Cc1cc(-c2ccc(NC(=O)c3coc4ccc(N5C[C@@H](C)N(C)[C@@H](C)C5)cc34)cc2C)cc(C)n1
growth inhibition [1]: 62% (active)
inhibition [2]: 13%
inhibition [3]: -4%
growth inhibition [4]: 94% (active)
outcome [5]: inactive
outcome [6]: inactive
outcome [7]: inactive
outcome [8]: inactive

CNC(=S)NCc1cnc2ccccn12
growth inhibition [1]: -2%
inhibition [2]: -2%
inhibition [3]: 3%
growth inhibition [4]: 97% (active)
outcome [5]: inactive
outcome [6]: inactive
outcome [7]: inactive
outcome [8]: inactive

CC(Cc1ccc(OCC(=O)NCC2CCN(CCc3cccc(Cl)c3)CC2)cc1)NCCc1cccc(Cl)c1 (stereo not given)
growth inhibition [1]: 85% (active)
inhibition [2]: 100% (active)
inhibition [3]: -8%
growth inhibition [4]: 96% (active)
outcome [5]: inactive
outcome [6]: inactive
outcome [7]: inactive
outcome [8]: inactive

CC(C)c1cc(Oc2c(I)cc(CCNCc3ccccc3)cc2I)ccc1O
growth inhibition [1]: 54% (active)
inhibition [2]: 42%
inhibition [3]: 4%
growth inhibition [4]: 95% (active)
outcome [5]: inactive
outcome [6]: inactive
outcome [7]: inactive
outcome [8]: inactive

COc1ccc(-c2ccc(NC(=O)c3ccc(C#N)cc3)cc2)cc1CN1CCCN(C)CC1
growth inhibition [1]: 75% (active)
inhibition [2]: 27%
inhibition [3]: -3%
growth inhibition [4]: 99% (active)
outcome [5]: inactive
outcome [6]: inactive
outcome [7]: inactive
outcome [8]: inactive

CCOc1ccc(OCC(=O)Nc2nc(-c3ccc(OC)cc3)c(C)s2)cc1
growth inhibition [1]: 98% (active)
inhibition [2]: -7%
inhibition [3]: -8%
growth inhibition [4]: 99% (active)
outcome [5]: inactive
outcome [6]: inactive
outcome [7]: inactive
outcome [8]: inactive
